Compounds with a hit are over-represented: about 11% of the library has one in this group of screens.
IMPase Li inh = IMPase inhibition in cells with lithium potentiation | 210,000 compounds, 0.35% hits | Potency, µM (series often up to 59.4 µM), for the others: at the top dose activity, negative = IMPase inhibition, actives largely listed as inhibitors | CHO-M1 cells, IP1 TR-FRET (IP-One), carbachol + lithium | AID 1457;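 further: IP1 builds up when IMPase is blocked and the TR-FRET signal falls; potency means the concentration at half of the fitted maximal effect; plate controls were basal vehicle for no effect and high inhibitor control for full effect; nearly all actives have a fitted effect of over 50% in size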
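Lithium-sensitised IP1 accumulation assay; M1-expressing CHO cells treated 30 min at 37C with compound. Competitive antibody detection by time-resolved FRET followed a 10 min room-temperature lysis step.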
PNC inhibitor = perinucleolar compartment assembly inhibition. PC3M PTB-GFP, PNC prevalence imaging, 16 h; stronger effect = lower value. activity change (PNC), negative = inhibition, % at 10 µM. 140,000 compounds, 3.1% hits. AID 2417;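 active means readout at or below -70, meaning at least 70% loss of cells showing the perinucleolar compartment, a nuclear body marking cancer cells; inconclusive means readout between -30 and a set limit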;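 further: plate controls were DMSO wells for no effect and camptothecin positive control wells for full effect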
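PC3M cells stably expressing PTB-GFP, 750–1000 cells/well, treated 16 h at 37 °C with compound (23 nl of library stock), in duplicate. After paraformaldehyde fixation and Hoechst stain, imaged at 20x; PNC prevalence scored by image analysis.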
12-hLO inh = inhibitors of human 12-lipoxygenase (ALOX12). P18054. purified 12-hLO, xylenol orange hydroperoxide absorbance. Potency, µM (titrated, usually from 57.1 µM), for inactives: top-dose activity change, negative = inhibition, hits mostly inhibitors. 150,000 compounds, 0.12% hits. AID 1452; further: potency means the concentration at half of the fitted maximal effect; nearly all actives have a fitted effect of over 55% in size
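Purified human 12hLO (150 nM final) was preincubated with compounds for 15 min at room temperature in 25 mM Hepes pH 7.0, 0.01% Triton X-100, then reacted with 40 uM arachidonic acid for 30 min. Hydroperoxide was detected with ferrous iron/xylenol orange.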
IMPase cell inh = membrane-permeable compound that blocks inositol monophosphatase; AID 901; P97697; inhibition (IP1 accumulation), % at 46.1 µM; CHO-M1 cells, IP1 accumulation, HTRF TR-FRET ratio; 120,000 tested, under 10 active; active means well fitted curve in the direction sought with a large enough effect in the signal ratio, not every such curve was filed as active; inconclusive means small, poorly fitted or top-dose-only effect, or a change in a side signal; inactive means no such curve, though single readings can be large or run the other way; the % refers to the signal ratio;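 further: cells stimulated with carbachol in lithium chloride buffer; plate controls were DMSO basal wells for no effect and reference inhibitor wells for full effect; higher means more IMPase inhibition seen as more IP1 and lower FRET ratio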
Target sequence (P97697 whole entry, looked up): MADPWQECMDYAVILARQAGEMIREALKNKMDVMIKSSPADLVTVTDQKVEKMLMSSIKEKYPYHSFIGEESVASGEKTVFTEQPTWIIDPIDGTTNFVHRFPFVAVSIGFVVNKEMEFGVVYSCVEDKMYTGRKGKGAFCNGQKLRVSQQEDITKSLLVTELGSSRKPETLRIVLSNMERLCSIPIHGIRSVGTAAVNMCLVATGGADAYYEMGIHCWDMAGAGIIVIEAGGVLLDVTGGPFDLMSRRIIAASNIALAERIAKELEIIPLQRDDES
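Elevated IP1 in lysates lowers TR-FRET signal (665/620 ratio and 620 channel reported). Cells were CHO-M1, given carbachol (50 uM as added) plus 50mM LiCl, pH 7.4, 30 min, 37C; compounds titrated up to 46 uM; AC50 by Hill equation.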
ALDH1A1 inh = inhibitors of human aldehyde dehydrogenase 1A1 | 220,000 compounds, 7.3% hits | Purified ALDH1A1, NADH fluorescence, propionaldehyde substrate | P00352 | Potency, µM (doses to about 75.3 µM), for inactives: at the highest dose activity, negative = inhibition, most hits filed as inhibitors; active means well fitted inhibition curve with a large enough effect, not every such curve was filed as active; inconclusive means small, poorly fitted or top-dose-only effect, or another doubt; inactive means no such curve, though single readings can be large or run the other way;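 further: potency means the concentration at half of the fitted maximal effect; plate controls were no enzyme wells and a reference inhibitor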
HPGD block = HPGD (human) dehydrogenase inhibition. AID 894. Potency, µM, for inactives: top-dose activity change, negative = inhibition, usual class: inhibitors. 150,000 compounds, 4.3% hits. P15428. purified HPGD, NADH fluorescence kinetic, PGE2 substrate; active means well fitted inhibition curve with a large enough effect, not every such curve was filed as active; inconclusive means small, poorly fitted or top-dose-only effect, or another doubt; inactive means no such curve, though single readings can be large or run the other way; further: potency means the concentration at half of the fitted maximal effect
Target sequence (P15428 whole entry, looked up): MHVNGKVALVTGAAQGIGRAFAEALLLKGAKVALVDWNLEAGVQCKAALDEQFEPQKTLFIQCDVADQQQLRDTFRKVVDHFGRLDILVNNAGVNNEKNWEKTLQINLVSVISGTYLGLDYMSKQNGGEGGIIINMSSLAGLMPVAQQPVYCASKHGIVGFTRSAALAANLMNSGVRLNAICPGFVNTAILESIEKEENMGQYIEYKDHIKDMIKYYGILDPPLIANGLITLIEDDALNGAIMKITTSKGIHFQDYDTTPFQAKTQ
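NADH formation kinetics: reaction with 30 uM PGE2 and 1 mM NAD+ (final), 20 nM enzyme, Tris-HCl pH 8 with Tween 20, after 15 min compound preincubation at room temperature. Fluorescence change, last versus first of five reads.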
The depositor's hits bear a star; [ ] = another dose, or the depositor's remark. Unless noted, the call rests on the fitted dose curve; in most records, active means well fitted curve in the direction sought with a large enough effect; inconclusive means small, poorly fitted or top-dose-only effect, or another doubt; inactive means no such curve, though single readings can be large; an effect the other way counts as inactive or inconclusive. Unless noted, on the % scale 0 is the no-effect control and ±100 the full control effect.

For O=C(O)CSC1CC(=O)N(c2ccc(Cl)c(Cl)c2)C1=O (stereo not given) the results were IMPase Li inh -15%[38.3 µM], PNC inhibitor inconclusive, 12-hLO inh -6%, IMPase cell inh -3, ALDH1A1 inh 3.2µM* and HPGD block -14%.
For Oc1ccc(/C=C/c2nc(-c3ccccc3O)n(-c3ccccc3)n2)c(O)c1 the results were IMPase cell inh 7.
`O=C(CSc1nc(-c2ccccc2)cs1)NCc1ccco1` gave IMPase Li inh 7%, PNC inhibitor inconclusive, 12-hLO inh 1%, IMPase cell inh -14, ALDH1A1 inh 25µM* and HPGD block 28µM*.
`NS(=O)(=O)c1ccc(O)c(NC(=O)c2ccc([N+](=O)[O-])o2)c1` gave ALDH1A1 inh 2.5µM*.
CCCOC(=O)c1ccc(NC(=O)CSC2=Nc3ccccc3C3CC=NN23)cc1 (stereo not given) was read as IMPase Li inh 6%[38.3 µM], PNC inhibitor 1, 12-hLO inh -4%, IMPase cell inh 2, ALDH1A1 inh 32µM* and HPGD block inconclusive.
O=C(N/N=C/c1ccccc1)c1ccc(N2CCOCC2)c([N+](=O)[O-])c1 was read as IMPase Li inh 3%, PNC inhibitor -23, 12-hLO inh 0%, ALDH1A1 inh inconclusive and HPGD block -26%.
Cc1ccc(NC(=O)CN2C(=O)N/C(=C/c3cc(C)n(-c4ccc(C(=O)O)cc4)c3C)C2=O)cc1 was read as IMPase Li inh -7% and ALDH1A1 inh inconclusive.
Screening COc1ccccc1NC(=O)C/C(C)=N/NC(=O)COc1c(Br)cc(Br)cc1OC returned IMPase Li inh 2% and ALDH1A1 inh 7.9µM*.
Screening O=C(/C=C/c1ccco1)Nc1ccc(S(=O)(=O)N2CCOCC2)cc1 returned IMPase Li inh 4% and ALDH1A1 inh inconclusive.
COc1ccc(S(=O)(=O)NCc2cccs2)cc1 was read as IMPase Li inh 18%[38.3 µM], PNC inhibitor 37, 12-hLO inh 11%, IMPase cell inh -2, ALDH1A1 inh 10µM* and HPGD block -19%.
CCOC(=O)C1=C(C)N(c2ccccc2)C(=O)/C1=C\c1ccco1 was read as IMPase Li inh 9%, PNC inhibitor inconclusive, 12-hLO inh 3%, ALDH1A1 inh 11µM* and HPGD block -18%.
For CCN(c1ccccc1)S(=O)(=O)c1ccc(NC(=S)NC(=O)c2cccs2)cc1 the results were IMPase Li inh 29%[38.3 µM], PNC inhibitor 4, 12-hLO inh 25µM*, IMPase cell inh 20, ALDH1A1 inh 6.3µM* and HPGD block -21%.
For Cc1ccc(-c2nnc(SCc3nc4ccccc4[nH]3)n2Cc2ccco2)cc1 the results were IMPase Li inh 19%[38.3 µM], PNC inhibitor 18, 12-hLO inh -13%, IMPase cell inh 4, ALDH1A1 inh 16µM* and HPGD block -29%.
CCOc1ccccc1OCC(=O)NCc1ccco1 was read as IMPase Li inh 14%[38.3 µM], PNC inhibitor 16, 12-hLO inh -8%, IMPase cell inh -6, ALDH1A1 inh inconclusive and HPGD block -20%.
For COc1ccc(-n2c(=S)[nH]c3cc(C(=O)NCCCN4CCCC4=O)ccc3c2=O)c(OC)c1 the results were IMPase Li inh 22%[38.3 µM], PNC inhibitor -26, 12-hLO inh 1%, IMPase cell inh -2, ALDH1A1 inh 14µM* and HPGD block -16%.
O=C(CCCOc1ccccc1)N1CCCc2ccccc21 was read as IMPase Li inh -1%[38.3 µM], PNC inhibitor -6, 12-hLO inh -4%, IMPase cell inh -14, ALDH1A1 inh -7% and HPGD block -9%.
Screening O=C(CCCN1C(=O)c2ccccc2C1=O)Nc1c2c(nc3c1CCC3)CCC2 returned IMPase Li inh 11µM*, PNC inhibitor -13, 12-hLO inh 3%, IMPase cell inh 10, ALDH1A1 inh -1% and HPGD block -13%.
N#CCCN1CCN(C2=NC(=O)/C(=C\c3cccs3)S2)CC1 was read as IMPase Li inh 12% and ALDH1A1 inh 25µM*.
CCOc1cccc(=O)c2c(C)n(Cc3ccco3)c(C)c12 was read as IMPase Li inh 1%[38.3 µM], PNC inhibitor -100*, 12-hLO inh -25%, IMPase cell inh 6, ALDH1A1 inh 2.2µM* and HPGD block inconclusive.
For CN(C)CC(C)(C)CNC(=O)c1ccc(Cc2nc3ccccc3[nH]2)cc1 the results were 12-hLO inh -2%, ALDH1A1 inh 13% and HPGD block -5%.
Screening O=C(O)c1cccc(N=Nc2c(S(=O)(=O)O)ccc3c2C(=O)c2ccccc2C3=O)c1O returned IMPase Li inh -14%, 12-hLO inh -8%[11.4 µM], ALDH1A1 inh -5%[13.5 µM] and HPGD block -22%.
CCc1ccccc1N1CCN(S(=O)(=O)c2cc(OC)ccc2OC)CC1 was read as IMPase Li inh 17%, PNC inhibitor 32, 12-hLO inh -9%, IMPase cell inh 1, ALDH1A1 inh inconclusive and HPGD block -18%.
For COc1ccc(N=C2SC(C(=O)N3CCN(c4ccc([N+](=O)[O-])cc4)CC3)CC(=O)N2C)cc1 (stereo not given) the results were IMPase Li inh -1% and ALDH1A1 inh 10µM*.
Screening CCCC(=O)c1ccc(N2CCCC2)c(F)c1 returned IMPase Li inh 1%, PNC inhibitor 19, 12-hLO inh -4%, IMPase cell inh -1, ALDH1A1 inh inconclusive and HPGD block 22µM*.
Cc1ccc(CCNC(=O)C2CCC(CNc3c(N4CCCC4)c(=O)c3=O)CC2)cc1 (stereo not given) was read as IMPase Li inh -1%[38.3 µM], PNC inhibitor -21, 12-hLO inh -5%, IMPase cell inh 10, ALDH1A1 inh -8% and HPGD block 25µM*.
`COCCNc1ncnc2ccc(-c3ccc(N(C)C)cc3)cc12` gave IMPase Li inh 6% and ALDH1A1 inh inconclusive.
`CN1CCN(c2ncc3nc(-c4cc(F)cc(F)c4)c(=O)n(-c4ccccc4)c3n2)CC1` gave IMPase Li inh -7%, 12-hLO inh -17%, ALDH1A1 inh inconclusive and HPGD block inactive.
Screening Cn1c(C(=O)N2CCCC(C(=O)NCCCSC3CCCCC3)C2)cc2sccc21 (stereo not given) returned IMPase Li inh -1%[38.3 µM], PNC inhibitor inconclusive, 12-hLO inh inconclusive, IMPase cell inh 0, ALDH1A1 inh 1.3µM* and HPGD block -5%.

Source: PubChem BioAssay (National Center for Advancing Translational Sciences (NCATS))
